Experimental data reported in PubChem BioAssay AID1851 (National Center for Advancing Translational Sciences (NCATS), 2009).
In all, about 16,000 compounds went through this assay and about 5,100 (32%) were called active. Another 25% or so got no clear call; they are omitted. Calls follow the shape of the dose curve; as a rule, active = well fitted curve in the direction sought with a large enough effect; inconclusive = small, poorly fitted or top-dose-only effect, or effect the other way; inactive = no such curve, though single readings can be large or run the other way. The list shows a part of the results.

target: Cytochrome P450 3A4 (Homo sapiens) (UniProt P08684); assay: Cytochrome panel assay with activity outcomes; conditions: recombinant CYP, pro-luciferin dealkylation, luminescence, p450-cyp3a4; series mostly up to 57.1 µM
Sequence (P08684 whole entry, looked up): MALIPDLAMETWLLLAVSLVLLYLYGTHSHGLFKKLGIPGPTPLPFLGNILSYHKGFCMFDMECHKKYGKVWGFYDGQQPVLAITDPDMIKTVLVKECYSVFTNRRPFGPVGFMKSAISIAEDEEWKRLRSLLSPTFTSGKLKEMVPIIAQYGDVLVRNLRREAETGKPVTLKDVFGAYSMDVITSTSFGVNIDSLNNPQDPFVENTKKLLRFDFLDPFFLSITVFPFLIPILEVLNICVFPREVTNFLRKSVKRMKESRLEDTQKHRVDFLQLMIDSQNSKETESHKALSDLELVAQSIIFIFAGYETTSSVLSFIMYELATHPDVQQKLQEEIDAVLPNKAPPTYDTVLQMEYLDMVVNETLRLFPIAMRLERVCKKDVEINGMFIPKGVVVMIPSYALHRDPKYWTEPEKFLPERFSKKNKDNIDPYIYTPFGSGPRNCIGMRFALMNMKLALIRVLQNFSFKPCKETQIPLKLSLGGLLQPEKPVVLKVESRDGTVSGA
% is scaled to controls: 0 for no effect and ±100 for the full control effect.

SMILES	AC50	activity, negative = inhibition
O=c1[nH][nH]cc1C=Nc1ccccc1O		-5.56% [at 11.4 µM] (inactive)
O=C(O)c1ccccc1C(=O)NNc1ccc(Cl)cc1	7.94 µM (active)	
COCCCNC(=O)/C=C/c1ccc(Cl)cc1	inactive	
FC(F)Sc1ccc(N=C2NN=C(c3ccc4c(c3)OCCO4)CS2)cc1	12.6 µM (active)	
Cc1nc2nc[nH]n2c(=O)c1NC(=O)CC12CC3CC(CC(C3)C1)C2	inactive	
COc1ccc(-n2c(=O)c(-c3cccs3)nc3cnc(N4CCNCC4)nc32)cc1	15.8 µM (active)	
Cc1noc(C)c1-c1cncnc1N1CCN(C)CC1	12.6 µM (active)	
CCCC[C@@H]1C[C@H]1C(NC(=O)Cc1ccccc1)c1ccc(Cl)cc1 (stereo not given in full)	2.51 µM (active)	
Nc1ccc(N(c2ccccc2)c2ccc(N)cc2)cc1	1.78 µM (active)	
COc1ccc(CNc2ncnc3ccc(-c4cccc(NS(C)(=O)=O)c4)cc23)c(OC)c1	2 µM (active)	
c1ccc2c(c1)c1ccccc1n2Cn1c2ccccc2c2ccccc21		-21.4% [at 11.4 µM] (inactive)
CC[N+](C)(CC)CCOC(=O)C1c2ccccc2Oc2ccccc21		-8.91% [at 25.6 µM] (inactive)
CN(C)c1ncc2nc(-c3ccccc3)c(=O)n(CCc3ccccc3)c2n1	inactive	
Cc1ccc(NC(=S)N2CCN(CCN3C(=O)c4cccc5cccc(c45)C3=O)CC2)cc1	4.47 µM (active)	
CCNS(=O)(=O)c1ccc(NS(C)(=O)=O)cc1	inactive	
COc1ccc(Cl)cc1N=Nc1ncc[nH]1	10 µM (active)	
O=C1OCCC=C1[C@@H](O)CCc1ccccc1		-19.7% [at 11.4 µM] (inactive)
O=C(Nc1cccc(OC(=O)c2ccco2)c1)c1ccco1		3.14% [at 11.4 µM] (inactive)
Cc1cccc(N(C)S(=O)(=O)c2ccc3[nH]c(=O)c(=O)[nH]c3c2)c1	14.1 µM (active)	
C[n+]1cc(-c2ccccc2)n2c1CCCCC2	inactive	

SMILES	AC50	activity, negative = inhibition
N[C@@H](C(=O)O)c1ccc(C(=O)O)c(C(=O)O)c1	inactive	
C=CCc1ccccc1OC[C@H](O)CNC(C)C	inactive	
CC(/C=C1\N=C(SCc2ccccc2Cl)SC1=O)=C\c1ccccc1	14.1 µM (active)	
C=CCNCCCCOc1c(Cl)cc(C)cc1Br	14.1 µM (active)	
O=C(c1ccccc1)c1nn(-c2ccccc2)c(=O)cc1C(F)(F)F	inactive	
CCON=C1C(C)(C)C(C)(C)C(C)(C)C1(C)C		-9.31% [at 11.4 µM] (inactive)
NC(=O)NC(=O)Nc1ccccc1Cl	inactive	
CO[C@@H]1COC(=O)CCC[C@@H](C)[C@H](OC)COC(=O)[C@H](Cc2ccccc2)NC(=O)C/C=C\[C@H]1C	3.98 µM (active)	
CCCOc1cc(N)ccc1C(=O)OCCN(CC)CC		-30.4% [at 25.6 µM] (inactive)
COc1ccc(C(=O)Nc2ccc(NC(=O)c3ccco3)c(Cl)c2)cc1OC		-24% [at 11.4 µM] (inactive)
Cc1ccc(S(N)(=O)=O)cc1NC(=O)/C=C/c1cccs1	inactive	
CC(=O)O[C@H]1CC[C@@]2(C)C(=CC[C@@H]3[C@H]4CC[C@@H]([C@H](C)C(=O)O)[C@]4(C)CC[C@H]32)C1		1.09% [at 11.4 µM] (inactive)
COc1cccc(NC(=S)N(CCc2nc3cc(C)c(C)cc3[nH]2)Cc2cccnc2)c1	2.51 µM (active)	
COc1ccccc1CNCC(O)(c1ccc(Cl)cc1)c1ccc(Cl)cc1	3.55 µM (active)	
Nc1nc(Sc2ccc([N+](=O)[O-])c3nonc23)c2[nH]cnc2n1		-24.7% [at 11.4 µM] (inactive)
COCCn1c(=O)c(-c2cn(C)c3ccccc23)nc2cnc(Oc3ccccc3)nc21	3.16 µM (active)	
Cc1cc(Oc2ccccc2)nc(-c2ccccc2)n1	inactive	
Cc1c(NC(=O)CN2C(=O)C3C4C=CC(C4)C3C2=O)c(=O)n(-c2ccccc2)n1C (stereo not given)	22.4 µM (active)	
CN(Cc1ccco1)c1ncncc1-c1cccnc1	2.51 µM (active)	
O=C(/C=C/c1cc2c(cc1Br)OCO2)NCc1ccc(Cl)cc1	2.51 µM (active)	

SMILES	AC50	activity, negative = inhibition
COc1cccc2cc(C(=O)CC3(O)C(=O)N(Cc4ccccc4)c4ccccc43)c(=O)oc12 (stereo not given)	7.08 µM (active)	
Cc1ccc(C(=O)N/N=C/c2ccc(S(=O)(=O)O)o2)c(Cl)c1	inactive	
Cc1ccc(C)c(NC(=S)N(CCc2nc3cc(C)c(C)cc3[nH]2)Cc2cccnc2)c1	2.51 µM (active)	
O=C(Nc1nnc(C2CC2)s1)c1cc(S(=O)(=O)N2CCN(c3ccccc3)CC2)ccc1Cl	2 µM (active)	
COc1cccc(-c2cncnc2NCCc2cnc[nH]2)c1	0.631 µM (active)	
Cc1ccc(Cc2cnc(NC(=O)c3cccs3)s2)cc1	7.94 µM (active)	
Fc1ccc(N2CCN(c3ccc4c(C(F)(F)F)cc(C(F)(F)F)nc4n3)CC2)cc1	10 µM (active)	
O=C(N/N=C\c1cccc(O)c1)c1ccncc1		-5.33% [at 11.4 µM] (inactive)
O=c1[nH]c2cc3c(cc2cc1CN(CCCO)Cc1nnnn1Cc1ccc(F)cc1)OCO3	3.16 µM (active)	
CCOC(=O)CSc1cc(C(F)(F)F)nc(-c2ccccn2)n1	inactive	
CCN(CC)CCNC(=O)c1cc(S(C)(=O)=O)ccc1OC	inactive	
COc1ccc(NC(=O)CC2C(=O)N(c3cccc(OC)c3)C(=O)N2C2CCCCC2)cc1 (stereo not given)	8.91 µM (active)	
COc1ccc2c(c1OC)C(=O)N(C(C)C(=O)O)C2=O (stereo not given)	inactive	
O=C1C(Cc2ccccc2)SC(=Nc2ccccc2)N1c1ccccc1 (stereo not given)	3.98 µM (active)	
O=C(Nc1nnc(CCS(=O)(=O)c2ccc(Br)cc2)s1)c1ccc([N+](=O)[O-])cc1		-8.9% [at 2.29 µM] (inactive)
CC(CCc1ccccc1)NC(=O)C(=O)NCCO (stereo not given)	inactive	
COc1cccc(-c2cncnc2N(C)Cc2ccco2)c1	2.51 µM (active)	
COc1cccc(-c2ccc3ncnc(NCCNC(C)=O)c3c2)c1	15.8 µM (active)	
CC[C@]1(C)CC(=O)NC1=O	inactive	
O=C(NCCCN1CCN(Cc2ccccc2)CC1)C1CCN(S(=O)(=O)N2CCCC2)CC1	inactive	
